Inconclusive results are not listed. Active and inactive are the calls of the source. The calls were made as follows: active = hit-call score of the fitted dose curve at least 0.9, where 1 is the maximum; inconclusive = response in the unintended direction; inactive = score below 0.9.

The target of assay [1] is human Opioid Receptor Delta 1 (Opiate D1), OPRD1 (gene 4985) (UniProt P41143). Put plainly: NVS_GPCR_hOpiate_D1: NovaScreen (NVS) G Protein-Coupled Receptor Assay for human Opioid Receptor Delta 1 (Opiate D1) (AID 2283280). The essentials: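 Radioligand displacement on membranes from CHO cells expressing the receptor, read by filter scintillation counting 1 h after dosing. Duplicate single-point screen at 25 uM, then concentration series for actives; loss of signal versus DMSO.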

Assay [2] has as its target rat Serotonin, 5-Hydroxytryptamine Receptor 1 (5HT1), Non-Selective Binding, Htr1a (gene 24473) (UniProt P19327). In words: NVS_GPCR_r5HT1_NonSelective: NovaScreen (NVS) G Protein-Coupled Receptor Assay for rat Serotonin, 5-Hydroxytryptamine Receptor 1 (5HT1), Non-Selective Binding (AID 2283286). The essentials: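 Rat cortical membranes, radioligand displacement, 1 h incubation, read by filter scintillation. Primary screen in duplicate at 25 uM. Hits (e.g. ≥30% inhibition) went to concentration-response up to 50 uM, fitted as loss of binding versus DMSO.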

Assay [3] concerns 5-hydroxytryptamine receptor 2C (pig). In words: NVS_GPCR_p5HT2C: NovaScreen (NVS) G Protein-Coupled Receptor Assay for pig Serotonin, 5-Hydroxytryptamine Receptor 2C (5HT2C) (AID 2283288). A digest of the protocol: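 Pig choroid plexus membranes; radioligand competitive binding, filter-based scintillation counting, read 1 h after dosing. Primary screen in duplicate at 25 uM; actives then run as concentration series; loss of signal versus DMSO baseline.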

For assay [4], the target named is human Opioid Receptor Mu (Opiate Mu), OPRM1 (gene 4988) (UniProt P35372). In words: NVS_GPCR_hOpiate_mu: NovaScreen (NVS) G Protein-Coupled Receptor Assay for human Opioid Receptor Mu (Opiate Mu) (AID 2283290).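 Also: hits lower bound tracer signal versus DMSO meaning displacement of the ligand.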 The essentials:
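Cell-free radioligand binding to membranes from CHO cells expressing the receptor; bound tracer measured by filter-based scintillation counting 2.5 hours after dosing. Loss of signal versus DMSO baseline reflects displacement; primary screen at 25 uM in duplicate, actives followed up in concentration series.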

Assay [5] addresses guinea pig Bradykinin Receptor B2 (BK2), BDKRB2 (gene 100135486) (UniProt O70526). Put plainly: NVS_GPCR_gBK2: NovaScreen (NVS) G Protein-Coupled Receptor Assay for guinea pig Bradykinin Receptor B2 (BK2) (AID 2283292). The essentials: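 Radioligand displacement on guinea pig ileum membranes for 1 h, read by filter-based scintillation counting; loss of signal relative to DMSO. Compounds were screened in duplicate at 25 uM, and those passing the threshold were retested in concentration-response up to 50 uM.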

The target in assay [6] is guinea pig Serotonin, 5-Hydroxytryptamine Receptor 4 (5HT4), HTR4 (gene 100135548) (UniProt O70528). In words: NVS_GPCR_g5HT4: NovaScreen (NVS) G Protein-Coupled Receptor Assay for guinea pig Serotonin, 5-Hydroxytryptamine Receptor 4 (5HT4) (AID 2283294). The essentials: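 Guinea pig striatal membranes; radioligand competitive displacement, filtration and scintillation counting after 1 h. Primary screen in duplicate at 25 uM; actives then tested in concentration series; loss of binding signal fitted relative to DMSO.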

For assay [7], the target named is rat Serotonin, 5-Hydroxytryptamine Receptor (5HT), Non-Selective Binding, Htr1a (gene 24473) (UniProt P19327). In words: NVS_GPCR_r5HT_NonSelective: NovaScreen (NVS) G Protein-Coupled Receptor Assay for rat Serotonin, 5-Hydroxytryptamine Receptor (5HT), Non-Selective Binding (AID 2283295). The essentials:
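Radioligand displacement on rat cortical membranes, 1 h incubation, filter-based scintillation counting. Primary duplicates at 25 uM, actives retested in concentration series; loss of signal fitted against DMSO as baseline.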

Assay [8] addresses rat Adrenergic, Alpha 1A Receptor (Adra1A), Adra1a (gene 29412) (UniProt P43140). In words: NVS_GPCR_rAdra1A: NovaScreen (NVS) G Protein-Coupled Receptor Assay for rat Adrenergic, Alpha 1A Receptor (Adra1A) (AID 2283296). A digest of the protocol: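 Rat cortical membranes pretreated with chlorethyl clonidine; competitive radioligand displacement, 1 h. Filter-based scintillation counting. Primary screen in duplicate at 25 uM, actives followed in concentration series.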

Assay [9] has as its system rat Adrenergic, Alpha 1B Receptor (Adra1B), gene 24173. In words: NVS_GPCR_rAdra1B: NovaScreen (NVS) G Protein-Coupled Receptor Assay for rat Adrenergic, Alpha 1B Receptor (Adra1B) (AID 2283297). The essentials: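 Rat liver membranes, radioligand displacement with filter-based scintillation detection, 1 h incubation. Primary screen in duplicate at 25 uM; actives retested in concentration series; activity relative to DMSO.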

Assay [10] deals with rat Adrenergic Receptor, Alpha 2 (Adra2), Non-selective Binding, Adra2a (gene 25083) (UniProt P22909). In words: NVS_GPCR_rAdra2_NonSelective: NovaScreen (NVS) G Protein-Coupled Receptor Assay for rat Adrenergic Receptor, Alpha 2 (Adra2), Non-selective Binding (AID 2283299). The essentials: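 Rat cortical membranes, radioligand competitive displacement read by filter-based scintillation counting 1.25 hours after dosing. Primary screen in duplicate at 25 uM; actives followed up in concentration series.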

In assay [11] the target is rat Gamma-Aminobutyric Acid Type B Receptor (GABBR), Gabbr1 (gene 81657) (UniProt Q9Z0U4). Put plainly: NVS_GPCR_rGABBR: NovaScreen (NVS) G Protein-Coupled Receptor Assay for rat Gamma-Aminobutyric Acid Type B Receptor (GABBR) (AID 2283301). A digest of the protocol:
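Radioligand displacement on rat cortical membranes, 1 h, filter-based scintillation counting. Primary screen at 25 uM in duplicate; compounds passing threshold re-tested in concentration-response up to 50 uM; loss of binding fitted against DMSO.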

Assay [12] deals with rabbit Platelet Activating Factor Receptor (PAF), gene 100354046. In words: NVS_GPCR_rabPAF: NovaScreen (NVS) G Protein-Coupled Receptor Assay for rabbit Platelet Activating Factor Receptor (PAF) (AID 2283287). A digest of the protocol:
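Rabbit platelet membrane preparation; radioligand displacement read by filter-based scintillation counting 1 h after dosing, loss of signal versus DMSO. Primary screen in duplicate at 25 uM, actives followed up in concentration series.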

In assay [13] the target is human Purinergic Receptor P2Y, P2RY1 (gene 5028) (UniProt P47900). Put plainly: NVS_GPCR_hPY2: NovaScreen (NVS) G Protein-Coupled Receptor Assay for human Purinergic Receptor P2Y (AID 2283281). A digest of the protocol:
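Cell-free radioligand binding using U937-derived protein, 1 h after dosing, filter-based scintillation counting. Screened in duplicate at 25 uM; actives rerun as concentration-response up to 50 uM; loss of signal versus DMSO.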

In assay [14] the target is human Thromboxane A2 Receptor (TXA2), TBXA2R (gene 6915) (UniProt P21731). Put plainly: NVS_GPCR_hTXA2: NovaScreen (NVS) G Protein-Coupled Receptor Assay for human Thromboxane A2 Receptor (TXA2) (AID 2283282).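 Also: actives reduce bound radioligand signal relative to DMSO baseline.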 A digest of the protocol: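 Biochem binding, human platelets, cell-free; competitive radioligand displacement; 1 h; filter radiodetection. 25 uM duplicate primary, conc. series secondary; DMSO neg. ctrl.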

Assay [15] addresses rat Adrenergic, Alpha 1, Non-selective Receptor (Adra1), Adra1a (gene 29412) (UniProt P43140). Put plainly: NVS_GPCR_rAdra1_NonSelective: NovaScreen (NVS) G Protein-Coupled Receptor Assay for rat Adrenergic, Alpha 1, Non-selective Receptor (Adra1) (AID 2283289). A digest of the protocol:
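Rat forebrain membranes; radioligand displacement read by filter-based scintillation counting 1 h after dosing. Primary screen in duplicate at 25 uM; hits (e.g. ≥30% inhibition) rerun as concentration–response to 50 uM max. Fitted versus DMSO.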

The target in assay [16] is rat Adrenergic Receptor, Beta (Adrb), Non-selective Binding, Adrb1 (gene 24925) (UniProt P18090). Put plainly: NVS_GPCR_rAdrb_NonSelective: NovaScreen (NVS) G Protein-Coupled Receptor Assay for rat Adrenergic Receptor, Beta (Adrb), Non-selective Binding (AID 2283298). A digest of the protocol:
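Non-selective beta-adrenergic radioligand binding in rat cortical membranes, 1 h incubation, filter-based scintillation read-out. Primary screen 25 uM in duplicate; hits retested in concentration-response up to 50 uM, DMSO baseline.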

The target in assay [17] is mouse Cholecystokinin, CCK2 Receptor (CCKB), Cckbr (gene 12426) (UniProt P56481). Put plainly: NVS_GPCR_mCKKBCentral: NovaScreen (NVS) G Protein-Coupled Receptor Assay for mouse Cholecystokinin, CCK2 Receptor (CCKB) (AID 2283293). A digest of the protocol: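 Radioligand displacement binding on mouse forebrain membranes, 2 h exposure, filter-based scintillation counting. Primary screen in duplicate at 25 uM; actives (e.g. ≥30% inhibition) retested in concentration-response up to 50 uM; loss of binding signal relative to DMSO.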

Chain of rat Gamma-Aminobutyric Acid Type B Receptor (GABBR), Gabbr1 (gene 81657) (Q9Z0U4 whole entry, looked up): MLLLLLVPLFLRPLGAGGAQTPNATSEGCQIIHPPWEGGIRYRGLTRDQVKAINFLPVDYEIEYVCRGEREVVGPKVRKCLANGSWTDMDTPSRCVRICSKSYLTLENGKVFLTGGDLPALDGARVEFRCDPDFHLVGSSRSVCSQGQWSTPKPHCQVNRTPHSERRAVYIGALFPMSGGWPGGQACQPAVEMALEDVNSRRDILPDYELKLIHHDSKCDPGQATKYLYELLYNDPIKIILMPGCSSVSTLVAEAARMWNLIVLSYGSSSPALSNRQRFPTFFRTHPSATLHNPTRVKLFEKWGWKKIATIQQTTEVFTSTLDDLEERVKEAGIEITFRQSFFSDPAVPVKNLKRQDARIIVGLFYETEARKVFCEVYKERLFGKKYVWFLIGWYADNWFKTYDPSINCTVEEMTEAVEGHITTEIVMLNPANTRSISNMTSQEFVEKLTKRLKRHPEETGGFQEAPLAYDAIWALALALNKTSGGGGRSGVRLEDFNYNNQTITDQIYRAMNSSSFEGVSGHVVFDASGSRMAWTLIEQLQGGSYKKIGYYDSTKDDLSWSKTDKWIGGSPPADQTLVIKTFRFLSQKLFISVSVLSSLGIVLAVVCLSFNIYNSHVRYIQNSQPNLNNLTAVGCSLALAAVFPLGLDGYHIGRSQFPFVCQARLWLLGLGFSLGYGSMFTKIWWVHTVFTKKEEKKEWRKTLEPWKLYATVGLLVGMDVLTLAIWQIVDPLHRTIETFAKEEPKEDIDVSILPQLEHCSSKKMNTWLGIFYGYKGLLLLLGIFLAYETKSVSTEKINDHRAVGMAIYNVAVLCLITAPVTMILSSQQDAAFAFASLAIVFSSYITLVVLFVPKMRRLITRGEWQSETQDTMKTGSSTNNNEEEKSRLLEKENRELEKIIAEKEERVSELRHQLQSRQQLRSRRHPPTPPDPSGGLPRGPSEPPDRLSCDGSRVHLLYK
Chain of human Opioid Receptor Mu (Opiate Mu), OPRM1 (gene 4988) (P35372 whole entry, looked up): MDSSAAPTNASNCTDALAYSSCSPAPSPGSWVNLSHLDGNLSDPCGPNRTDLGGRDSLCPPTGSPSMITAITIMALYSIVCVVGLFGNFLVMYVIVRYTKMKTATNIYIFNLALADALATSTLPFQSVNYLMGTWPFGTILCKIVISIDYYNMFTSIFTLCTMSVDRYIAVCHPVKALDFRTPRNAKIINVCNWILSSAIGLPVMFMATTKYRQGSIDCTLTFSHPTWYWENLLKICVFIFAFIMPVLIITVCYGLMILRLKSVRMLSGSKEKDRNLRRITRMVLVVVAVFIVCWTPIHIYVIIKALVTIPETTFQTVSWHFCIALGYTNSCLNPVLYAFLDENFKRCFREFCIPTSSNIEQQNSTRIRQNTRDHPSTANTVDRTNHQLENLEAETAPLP
Chain of rat Adrenergic Receptor, Alpha 2 (Adra2), Non-selective Binding, Adra2a (gene 25083) (P22909 whole entry, looked up): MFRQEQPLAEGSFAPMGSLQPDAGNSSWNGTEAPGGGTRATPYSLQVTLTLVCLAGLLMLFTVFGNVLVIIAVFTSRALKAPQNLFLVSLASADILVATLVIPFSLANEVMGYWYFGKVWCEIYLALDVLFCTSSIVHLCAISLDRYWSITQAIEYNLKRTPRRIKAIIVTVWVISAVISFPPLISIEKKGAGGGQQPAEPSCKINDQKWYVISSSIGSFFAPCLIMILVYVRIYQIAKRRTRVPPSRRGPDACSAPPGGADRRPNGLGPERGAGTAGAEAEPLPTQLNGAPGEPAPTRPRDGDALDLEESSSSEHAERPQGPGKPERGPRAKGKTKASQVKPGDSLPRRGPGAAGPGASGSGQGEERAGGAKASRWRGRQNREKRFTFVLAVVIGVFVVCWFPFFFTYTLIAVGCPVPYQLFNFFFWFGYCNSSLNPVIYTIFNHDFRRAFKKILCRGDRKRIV
Chain of human Thromboxane A2 Receptor (TXA2), TBXA2R (gene 6915) (P21731 whole entry, looked up): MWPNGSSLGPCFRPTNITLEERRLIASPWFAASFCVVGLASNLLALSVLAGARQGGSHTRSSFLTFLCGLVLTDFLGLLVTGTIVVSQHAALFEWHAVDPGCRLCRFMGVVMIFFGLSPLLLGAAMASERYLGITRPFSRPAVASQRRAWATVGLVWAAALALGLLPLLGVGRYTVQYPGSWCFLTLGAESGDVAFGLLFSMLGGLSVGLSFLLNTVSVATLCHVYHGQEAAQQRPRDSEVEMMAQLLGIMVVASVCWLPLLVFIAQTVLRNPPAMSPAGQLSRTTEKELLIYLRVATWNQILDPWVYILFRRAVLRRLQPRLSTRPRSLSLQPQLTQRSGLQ
Chain of guinea pig Serotonin, 5-Hydroxytryptamine Receptor 4 (5HT4), HTR4 (gene 100135548) (O70528 whole entry, looked up): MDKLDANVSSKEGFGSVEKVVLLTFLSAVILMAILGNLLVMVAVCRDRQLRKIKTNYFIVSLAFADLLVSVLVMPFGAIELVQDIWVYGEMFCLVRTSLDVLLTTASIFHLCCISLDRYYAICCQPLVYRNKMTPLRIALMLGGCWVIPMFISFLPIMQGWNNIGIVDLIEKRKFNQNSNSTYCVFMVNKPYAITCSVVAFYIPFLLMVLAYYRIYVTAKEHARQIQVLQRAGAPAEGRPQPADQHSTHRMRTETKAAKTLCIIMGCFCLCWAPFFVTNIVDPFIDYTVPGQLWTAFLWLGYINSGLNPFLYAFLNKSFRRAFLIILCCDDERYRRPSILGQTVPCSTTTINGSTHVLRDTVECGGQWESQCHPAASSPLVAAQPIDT
Chain of rat Adrenergic, Alpha 1A Receptor (Adra1A), Adra1a (gene 29412) (P43140 whole entry, looked up): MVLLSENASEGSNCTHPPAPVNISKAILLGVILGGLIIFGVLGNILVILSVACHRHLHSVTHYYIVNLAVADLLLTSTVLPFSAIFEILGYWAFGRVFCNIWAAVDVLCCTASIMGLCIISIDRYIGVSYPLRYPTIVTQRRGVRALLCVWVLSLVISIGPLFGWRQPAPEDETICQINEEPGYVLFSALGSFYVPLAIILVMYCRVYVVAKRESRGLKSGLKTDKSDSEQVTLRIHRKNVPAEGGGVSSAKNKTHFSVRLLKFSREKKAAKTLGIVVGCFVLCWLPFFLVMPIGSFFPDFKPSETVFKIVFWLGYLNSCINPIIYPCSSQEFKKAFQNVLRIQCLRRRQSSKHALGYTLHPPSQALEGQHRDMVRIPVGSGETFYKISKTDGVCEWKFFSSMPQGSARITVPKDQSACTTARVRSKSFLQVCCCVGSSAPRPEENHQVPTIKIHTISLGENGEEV
Chain of guinea pig Bradykinin Receptor B2 (BK2), BDKRB2 (gene 100135486) (O70526 whole entry, looked up): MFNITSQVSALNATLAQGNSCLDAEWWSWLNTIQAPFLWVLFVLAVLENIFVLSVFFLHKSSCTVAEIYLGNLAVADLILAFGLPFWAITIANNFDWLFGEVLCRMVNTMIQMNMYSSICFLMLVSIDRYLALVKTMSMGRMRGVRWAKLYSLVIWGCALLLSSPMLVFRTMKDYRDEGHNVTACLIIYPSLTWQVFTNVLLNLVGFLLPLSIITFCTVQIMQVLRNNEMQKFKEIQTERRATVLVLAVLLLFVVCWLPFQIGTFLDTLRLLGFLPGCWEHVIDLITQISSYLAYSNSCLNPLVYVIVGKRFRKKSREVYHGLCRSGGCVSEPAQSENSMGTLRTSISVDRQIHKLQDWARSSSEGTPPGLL
Chain of rat Serotonin, 5-Hydroxytryptamine Receptor 1 (5HT1), Non-Selective Binding, Htr1a (gene 24473) (P19327 whole entry, looked up): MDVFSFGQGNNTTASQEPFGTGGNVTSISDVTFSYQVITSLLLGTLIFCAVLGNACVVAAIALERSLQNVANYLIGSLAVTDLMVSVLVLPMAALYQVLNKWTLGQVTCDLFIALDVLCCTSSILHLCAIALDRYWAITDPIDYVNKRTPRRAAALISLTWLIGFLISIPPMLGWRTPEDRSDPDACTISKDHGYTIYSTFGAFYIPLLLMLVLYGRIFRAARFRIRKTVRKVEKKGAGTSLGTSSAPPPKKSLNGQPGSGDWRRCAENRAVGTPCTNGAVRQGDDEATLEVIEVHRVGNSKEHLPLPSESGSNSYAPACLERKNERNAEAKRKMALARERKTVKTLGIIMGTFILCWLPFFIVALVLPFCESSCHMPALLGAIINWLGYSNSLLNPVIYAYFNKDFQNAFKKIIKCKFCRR
Chain of rat Serotonin, 5-Hydroxytryptamine Receptor (5HT), Non-Selective Binding, Htr1a (gene 24473) (P19327 whole entry, looked up): as above
Chain of human Opioid Receptor Delta 1 (Opiate D1), OPRD1 (gene 4985) (P41143 whole entry, looked up): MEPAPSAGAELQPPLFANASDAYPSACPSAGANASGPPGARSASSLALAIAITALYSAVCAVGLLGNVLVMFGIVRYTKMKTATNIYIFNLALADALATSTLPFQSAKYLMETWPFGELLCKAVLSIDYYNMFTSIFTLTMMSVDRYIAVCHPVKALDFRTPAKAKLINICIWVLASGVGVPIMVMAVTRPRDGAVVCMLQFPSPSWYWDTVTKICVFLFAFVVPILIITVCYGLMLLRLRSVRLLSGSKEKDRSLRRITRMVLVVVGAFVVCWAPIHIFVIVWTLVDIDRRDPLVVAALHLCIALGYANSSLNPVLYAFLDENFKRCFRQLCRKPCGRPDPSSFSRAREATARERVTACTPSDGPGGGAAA

With `c1ccc(C(O[C@@H]2CCCN(CCc3ccc4c(c3)OCO4)C2)c2ccccc2)cc1`, the AC50 in assay [1] is 19.4 µM (active); in assay [2], 9.62 µM (active); in [3] it was 5.08 µM (active); in [4] it was 5.65 µM (active); in assay [6], 3.4 µM (active); in [7] it was 5.63 µM (active). Also, the AC50 in assay [8] was 11.3 µM (active); in [9] it was 17 µM (active); in assay [10] it was 19.5 µM (active). Also, the molecule was classed as inactive in assay [5] and in [11].
As for `COCc1nnc(-c2ccc[n+]([O-])c2)n1-c1c(Cl)c(Cl)cc2[nH]c(=O)c(=O)[nH]c12`, the outcome in [3] was inactive.
For the molecule `COc1cc2c(c(OC)c1OC)-c1ccc(OC)c(=O)cc1[C@@H](NC(C)=O)CC2`, the AC50 in [12] is 17.1 µM (active).
Turning to `CCCCCCCCCCCCCCCCOS(=O)(=O)O`, the AC50 in assay [1] was 3.9 µM (active); in assay [13] it was 5.47 µM (active); in assay [14], 12.5 µM (active); in assay [4], 4.11 µM (active); in [9], 12.5 µM (active).
`COc1cc(C(C)C)c2c(c1)S(=O)(=O)N(COc1cc(=O)n3cccc(OCCN4CCCCC4)c3n1)C2=O`: the AC50 in assay [15] was 3.1 µM (active); in [6], 1.38 µM (active); in [9] it was 3.17 µM (active); in assay [10] it was 4.16 µM (active). Further, the molecule was called inactive in assay [4] and in assay [8].
On to `CCn1nc(C)c2c1C(=O)NCC(c1ccc(O)cc1)=N2`, for which the AC50 in assay [14] is 14.4 µM (active). The outcome in [2], in assay [3], in assay [4], in assay [7], in [8] and in assay [16] was inactive. For the same molecule, in [10], the molecule was called inactive.
With `S=P(N1CC1)(N1CC1)N1CC1`, the molecule was classed as inactive in assay [10].
For `OCc1c[nH]c2ccccc12`, the molecule was called inactive in [14].
For `CCCOc1ccc(S(=O)(=O)N2CCN(CC)CC2)cc1-c1nc2c(CC)n(Cc3ccccn3)nc2c(=O)[nH]1`, the values for the AC50 in [12] and in [15] were 6.42 µM (active) and 0.402 µM (active), respectively.
For `O=C(O)[C@H](O)[C@@H](O)C(=O)O`, the outcome in assay [4] was inactive.
As to `C=CN1CCCC1=O`, in assay [4], the call was inactive.
Take `NC(=O)N1c2ccccc2C=Cc2ccccc21`: the result in [11] was inactive.
On to `CCCCCCCCCC`, for which the outcome in [12], in assay [3], in assay [4], in assay [5], in [17] and in assay [6] was inactive. The outcome in [9] and in [11] was inactive.
For `CCCCCCCCCCCCCCO`, the molecule was called inactive in assay [4].
As to `c1ccc2cc3ccccc3cc2c1`, the call in [4] was inactive.
